# KB-V1 cytotox = kills drug-selected multidrug resistant KB-V1 cells; KB-V1 MDR cells viability, CellTiter-Glo, 72 h; 400,000 compounds, 3.4% hits; Potency, µM (doses to about 46.1 µM), usual class: cytotoxic; further: nearly all actives have a fitted effect of over 60% in size
#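 Readout: CellTiter-Glo luminescence, 10 min after addition. Cells: KB-V1 MDR subline, 72 h at 37 degrees C with compound. Analysis: corrected, normalized data fitted to concentration-effect curves.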
# KB-3-1 tox = kills parental KB-3-1 adenocarcinoma cells; 400,000 compounds, 1.4% hits; KB-3-1 viability, CellTiter-Glo ATP luminescence, 72 h; Potency, µM (top dose mostly 46.1 µM), hits mostly cytotoxic; further: nearly all actives have a fitted effect of over 60% in size
#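 Parental KB-3-1 viability, qHTS format: 72 h compound exposure, 37 °C; CellTiter-Glo; media-only wells and DMSO plates as controls; concentration-effect fits on corrected data.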
# SW480 rereplic = DNA re-replication induction in SW480 cells; SW480 DNA re-replication, Hoechst DNA content imaging, 48 h; Potency, µM (highest dose often 46.1 µM), most hits filed as activators; 340,000 compounds, 1.8% hits; further: nearly all actives have a fitted effect of over 55% in size
#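 Image-based DNA-content assay: after two days of treatment, nuclei were labelled with the DNA dye Hoechst and imaged, and hits were compounds raising the count of nuclei showing high fluorescence intensity.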
# PINK1 modulator = changes PINK1 expression; PINK1 immunofluorescence, high-content cytometry, 24 h; 410,000 compounds, 0.2% hits; AID 624263; Potency, µM (series often up to 76.6 µM), actives largely listed as activators; active means well fitted activation curve with a large enough effect; inconclusive means small, poorly fitted or top-dose-only effect; cell line not stated here; further: nearly all actives have a fitted effect of over 65% in size
#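 PINK1 protein level read as immunofluorescence by microplate cytometer in a fixed, stained stable cell line after 24 h exposure to five compound concentrations, with CCCP as control.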
# MCF10A rerep = DNA re-replication induction in MCF 10a cells | MCF 10A DNA re-replication, Hoechst nuclear intensity, 48 h | Potency, µM (series often up to 46.1 µM), hits mostly activators | 350,000 compounds, 2.9% hits; further: nearly all actives have a fitted effect of over 50% in size
# Numbers stand for hits; – = inactive; ? = inconclusive; · = no result given. An excerpt weighted towards active compounds, which were near 6.7% of everything screened. Unless noted, the call rests on the fitted dose curve; in most records, active means well fitted curve in the direction sought with a large enough effect; inconclusive means small, poorly fitted or top-dose-only effect, or another doubt; inactive means no such curve, though single readings can be large; an effect the other way counts as inactive or inconclusive.
SMILES,KB-V1 cytotox,KB-3-1 tox,SW480 rereplic,PINK1 modulator,MCF10A rerep
Cc1ccc(S(=O)(=O)N2CCOCC2)s1,–,–,–,–,–
Cc1occc1C(=O)N/N=C/c1ccc(-c2ccccc2)cc1,13µM,20.6µM,–,–,–
CN(C)S(=O)(=O)c1ccc2c(c1)N(CC(=O)NCc1ccc(F)cc1)C(=O)CS2,–,–,·,–,·
Cc1cccc(N2CCN(C(=O)C3CCCN(S(=O)(=O)c4ccc5c(c4)oc(=O)n5C)C3)CC2)c1C (configuration not stated),–,7.31µM,·,–,·
NC(=O)COc1ccc(C(=O)/C=C2/C(=O)Nc3ccccc32)cc1,–,–,23µM,–,?
COCCNc1nc(-c2cccc(OC)c2)nc2ccccc12,·,·,·,–,·
Cc1cccc(N2CCN(C3(c4ccccc4)C(=O)c4ccccc4C3=O)CC2)c1C,–,–,·,–,·
CCCCOc1ccc(C(=O)NCC2(c3ccccc3)CCOCC2)cc1,–,–,–,–,–
CCCCC1CCC(C(=O)N2CC(=O)Nc3ccc(F)cc3C2c2ccc(F)cc2)CC1 (configuration not stated),–,–,·,–,·
C/C(=N\NC(=O)c1c([N+](=O)[O-])c(C)nn1C)c1ccc(NC(=O)C2CCCC2)cc1,6.5µM,0.46µM,5.8µM,–,0.41µM
CC(C)(C)c1ccc(NC(=O)NC2CCCc3ccccc32)cc1 (configuration not stated),20.6µM,?,?,–,?
Cc1ccc(C)c(Cn2c3ccccc3c3cnn(CC(=O)NC4CCCCCC4)c(=O)c32)c1,–,–,·,–,·
Cc1ccc(NC(=O)CSc2nc(NS(=O)(=O)c3ccc(C)cc3)cc(=O)[nH]2)cc1,4.11µM,–,–,–,?
COc1ccc(C(=O)N2CCC(C(=O)Nc3ccccc3Cl)CC2)cc1,–,–,·,–,·
O=C(N/N=C\c1c(O)ccc2ccccc12)c1ccc(Cn2cccn2)o1,?,16µM,?,?,10µM
CCCCn1nc(NC(=O)c2cccc(Cl)c2)c2cc3cccc(C)c3nc21,·,·,·,–,·
COc1ccc2c(C)cc(SCC(=O)Nc3nsc(-c4ccccc4C)n3)nc2c1,·,·,·,–,·
CC(=O)Nc1ccc(S(=O)(=O)N[C@@H](C)C(=O)OCC(=O)NC2CCCC2)cc1,–,?,–,–,–
Cc1[nH]c(=O)[nH]c(=O)c1C1N2CC3(C(C)C)CN1CC(C(C)C)(C2)C3=O (configuration not stated),–,–,·,–,·
CCn1c(=O)cc(SCC(=O)Nc2ccc3c(c2)OCCO3)c2ccccc21,16.4µM,–,–,–,–
CC(Oc1ccccc1Cl)C(=O)/C=C/N(C)C (configuration not stated),?,–,–,–,18µM
CCOC(=O)C1CCN(C(=O)Nc2ccc3nc(-c4ccco4)c(-c4ccco4)nc3c2)CC1,–,–,–,–,?
COc1cnc(-c2ccccn2)nc1Sc1ccc(C)cc1,–,–,?,?,–
COc1ccc2[nH]c3c(c2c1)CCNC3C1CC=C(C)CC1 (configuration not stated),?,20.6µM,?,–,0.581µM
CCOC(=O)N1CCN(c2c(-c3ccccc3)c3cc(Cl)ccc3[nH]c2=O)CC1,9.2µM,?,–,–,–
SMILES,KB-V1 cytotox,KB-3-1 tox,SW480 rereplic,PINK1 modulator,MCF10A rerep
CCSc1nnc(NC(=O)C2CCN(C(=O)c3ccc(F)cc3)CC2)s1,20.6µM,–,–,–,–
COCC(=O)Nc1cc(C(=O)NC2CCCc3ccccc32)c2c(c1)nc(-c1ccncc1)n2C (configuration not stated),·,·,·,–,·
C[C@]12c3[nH]c4ccccc4c3CCN1C(=O)C(CC(=O)NCCc1ccccn1)C[C@@H]2C(=O)N1CCCCC1 (some centres not stated),–,–,–,–,–
Cc1ccc(-c2nc3ccccc3s2)cc1NC(=O)c1cc(-n2cnnc2)ccc1Cl,–,–,–,3.55µM,?
COc1cccc(C(=O)/C=C2\Sc3ccccc3N2C)c1,–,?,?,–,18µM
CCCCNC(=O)C1(C)CCCCN1C(=O)c1ccc2c(c1)C(C)(C)CCC2(C)C (configuration not stated),?,?,·,–,·

# Compound activity (PubChem)
